Experimental data published in the supplement of paper PMC6555819.

Experiments:
Assay in all cases: PBM binding z-score (relative to random genomic background probes); higher = stronger binding; sequences stand for … in GC…GCGATTGACAGCGTAGAATGAAGG
[1] = system: RARb homodimer (NR concentration 270 nM)
In short: (§1)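 Scanned fluorescence from custom Agilent 4×180K protein-binding microarrays was regression-normalized. Binding z-scores use random background probes as reference. Ligand-free nuclear receptor dimers were incubated on the arrays for 1 h and detected with antibodies against each partner (one per run).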

[2] = system: RARg:RXRa (NR concentration 270 nM, RXRa partner concentration 90 nM)
In short: as §1

[3] = system: RARg homodimer (NR concentration 270 nM)
In short: as §1

[4] = system: RXRa DBDmut IVT, anti-RXR (DBD mutation: RXRa K156A/R161A, NR concentration 90 nM)
In short: as §1

[5] = system: RXRa homodimer (NR concentration 180 nM)
In short: as §1

[6] = system: THRa:RXRa (NR concentration 90 nM, RXRa partner concentration 90 nM)
In short: as §1

[7] = system: THRa homodimer (NR concentration 90 nM)
In short: as §1

[8] = system: VDR homodimer (NR concentration 270 nM)
In short: as §1

Sequence | PBM binding z-score [1] | PBM binding z-score [2] | PBM binding z-score [3] | PBM binding z-score [4] | PBM binding z-score [5] | PBM binding z-score [6] | PBM binding z-score [7] | PBM binding z-score [8]
GTACCAAGGTGAATAGGTTGTTGATGAGTAGGCG | 0.824 | 1.07 | 0.763 | 0.247 | 0.717 | 1.55 | 0.782 | 0.391
TATACAGGGTCAAAGGCCAGAGTGCGAATGTCGA | 3.58 | 5.91 | 5 | 3.25 | 7.4 | 3.57 | 0.842 | 3.38
CCTTACGGGTCAAGCTTATAGCACGGGTGGTACG | 2.82 | 4.93 | 4.64 | 1.11 | 5.08 | 2.23 | -0.294 | 0.754
ATCTCTACGTAAAAGTTCAGTGAATCCCGAGGAT | 2.42 | 1.57 | 2 | 0.755 | 0.831 | 0.591 | 0.154 | 1.5
TCGAGTTGGTCACGGAGGTCACACACGACGGGTA | 4.47 | 4.77 | 4.81 | 1.32 | 4.92 | 3.77 | 2.24 | 3.52
CCTAGTTGGTCAGGAGGTCACACCCCGGATATGA | 4.41 | 5.03 | 4.13 | 0.124 | 4.77 | 3.74 | 2.36 | 2.96
TCTATTAGTTGATCAGGGCAACCGAAACAGCGGA | 0.681 | 0.484 | 0.555 | 1.15 | 0.519 | 0.815 | 0.591 | 0.203
ACTAGCAGGCCAAGATTGGGTCACTCAAACAAAG | 1.97 | 1.63 | 1.37 | -0.534 | 0.621 | 1.84 | 0.533 | 0.0162
GCTTGTAGATCAAGGTGAAGAAAGACTAAGCTAA | -0.485 | -0.139 | -0.0485 | -0.298 | -0.15 | 1.04 | 0.0567 | -0.307
ATCGAAAGGTCGAGGAGAGTATAGAGAAAGGGAA | 2.25 | 4.13 | 3.86 | 0.539 | 4.21 | 1.94 | -0.151 | 0.103
CAGCCTAGGTCAGGGCCCGTATAGGAGGAACGTT | 2.26 | 2.9 | 3.84 | -0.894 | 1.46 | 1.73 | 0.213 | -0.478
GCTTATAGGTAATACAAGGTGAAAGTCCGATTGT | 1.05 | 0.63 | 0.649 | 0.59 | 0.772 | 4.28 | 1.16 | 0.227
TCGCGGAGGACACGAAAGGTCAGAGCTCGACATC | 4.42 | 4.79 | 5.1 | 0.362 | 3.86 | 3.6 | 0.956 | 0.898
CCTCGGAGCACAACAGGAGGTCAGAGCTGCCAGA | 2.86 | 1.9 | 1.65 | -0.138 | 1.74 | 1.91 | 0.301 | 0.485
TGAATGAGGTTATAAGATCAGTGAACGTTGCAAA | 0.307 | 1.49 | 0.953 | 0.773 | 1.95 | 1.69 | 0.0121 | 0.482
CGTCCATGGTCAATGCTAGGTCAGTGAAAGCATT | 2.59 | 2.58 | 1.9 | 0.0994 | 0.519 | 1.9 | 0.665 | -0.0955
TCTTGTAGATCAAAGGTTAAGAACGCCGAAGCCT | 1.51 | 1.82 | 0.951 | 0.794 | 3.38 | 1.53 | -0.428 | 0.13
CCTAGTTGGTCAGGAGGTCAGACACCGGATATGA | 3.57 | 3.8 | 3.09 | 0.173 | 2.74 | 2.43 | 1.11 | 1.42
CAAACTAGGTCACAGACGTCAAAGTCCGTGCGTA | 3.28 | 4.49 | 5.14 | 1.98 | 3.61 | 3.32 | 1.23 | 0.686

Sequence | PBM binding z-score [1] | PBM binding z-score [2] | PBM binding z-score [3] | PBM binding z-score [4] | PBM binding z-score [5] | PBM binding z-score [6] | PBM binding z-score [7] | PBM binding z-score [8]
TCTAGCAGGCCAGATGGTCACTCAAGAGGTACGG | 0.18 | 0.0724 | 0.0188 | -0.141 | -0.0633 | -0.597 | -0.77 | -1.21
ATATGTAGGTTAAGGGTTATTCAGGTTGGTTCGC | 1.91 | 2.11 | 1.34 | 0.963 | 2.75 | 2.37 | 1.52 | 1.83
CCTATTAGTTGACCATAAGGGCAACCGCAGCTCG | 2.18 | 1.05 | 1.07 | 0.58 | 0.711 | 1.83 | 1.49 | 0.923
AGTCAAAGTTCGTCTAGGTAACGTAAGATATGCT | 1.35 | 1.99 | 2.11 | 3.25 | 1.39 | 1.97 | 0.129 | 2.49
ATATGTAGATTATCGGGTCATTCAGTTTGCGCAT | 2.3 | 1.94 | 1.35 | 1.21 | 2.45 | 3.14 | 2.5 | 4.05
CAAACTAGGTGAAGAGGTCAAAGTCCGCTTCCCG | 4.7 | 5.44 | 3.96 | 1.73 | 5.48 | 3.86 | 1.42 | 3.38
ATCTCTAGGTAAGACTCAATTCAGTGAAGAACGC | 0.0312 | 0.0724 | 0.455 | 0.244 | 0.0675 | 0.381 | 0.522 | 0.603
CGTCAAAGTTCAAGGTAAGGTAACAGAAAGCAGC | 3.86 | 5.71 | 5.4 | 4.12 | 4.23 | 4.38 | 1.85 | 2.9
CCTACTGGGCCAAGGTCCTTGATCAGTCAAAGCA | 0.00283 | -0.396 | -0.0984 | -1.13 | -0.463 | -0.0193 | -0.503 | -0.774
CGAACGAGGGCATGAGTTGAGAGCAAATGCCGAT | 0.724 | 1.46 | 1.56 | 1.8 | 1.02 | 1.25 | -0.339 | 1.26
ATCTCTAGGTAAAGAGAGTTCAGTGAATGCAAAT | 1.55 | 0.963 | 1.18 | 1.12 | 0.653 | 1.56 | -0.0506 | 3.67
CGTCCAAGGTCAAAGGTCAGTTAAGAGATGACGG | 5.64 | 8.47 | 7.74 | 3.83 | 9.85 | 5.11 | 2.91 | 3.63
CGAACAAGGTCAGAACAGGACAGTGAAGGATGAT | 3.28 | 4.38 | 4.86 | 2.29 | 3.5 | 4.28 | 1.11 | 1.14
GCTGACGGGTCAAAGGTTATAGCATGAATAGAAT | 3.04 | 6.46 | 4.08 | 1.66 | 9.14 | 3.85 | -0.263 | 0.919
CCTGCTAGGTCAATGGTCGGCTAAAGCAGCTCGC | 2.9 | 3.87 | 4.16 | 1.74 | 1.88 | 2.42 | 0.749 | 0.149
CCAGACAGGTGAAAGGAAACTCAGTCTGGTACGC | -0.0541 | 0.0543 | 0.198 | -0.167 | 0.41 | -0.104 | -0.669 | -0.334
CCTCGGAGGACAACAGGAGGTCAGAACTGCCAGA | 3.33 | 3.23 | 3.05 | 0.497 | 1.81 | 2.59 | 0.726 | 0.781
CCTCGGAGGACAACAGGAGGGCAGAGCTGCCAGA | 1.42 | 0.94 | 2.08 | -0.00274 | -0.287 | 0.794 | -0.458 | -0.448
CTTGAAAGGTCGTGCTCAGGTGAGTATACCAAAC | 2.75 | 5.02 | 3.64 | 2.21 | 5.06 | 4.21 | 0.803 | 1.03

Sequence | PBM binding z-score [1] | PBM binding z-score [2] | PBM binding z-score [3] | PBM binding z-score [4] | PBM binding z-score [5] | PBM binding z-score [6] | PBM binding z-score [7] | PBM binding z-score [8]
AGAATGTGGTTATACGTAGATCAGGGAAGAAAGT | 0.494 | 0.184 | 0.305 | 0.187 | -0.0859 | 0.207 | 0.0442 | -0.179
TCTTGTAGATCAACAGCAGGTTAAGAAAGATCGA | 0.0548 | 0.165 | -0.0185 | 0.681 | 0.512 | 0.308 | -0.504 | -0.471
CAAACTAGCTCAAGGTCAAAGTCGGTTTGTGCCA | 4.04 | 4.12 | 3.84 | 2.23 | 4.51 | 3.95 | 3.59 | 3.7
CCTAGCAGGCCAATGTGGGTCACTCAAGGCTTGA | 2.16 | 1.23 | 1.02 | -0.341 | 1.15 | 2.63 | -0.567 | -0.0479
CCTATTAGTTGAGCATAAGGGCAACCGAAGCTCG | 1.42 | 0.728 | 0.652 | 0.381 | 0.162 | 1.58 | 0.923 | 0.43
TCTCGGAGGACACGAAGGTCAGACCTTTCCAGAG | 3.98 | 3.27 | 3.81 | 1.03 | 1.94 | 3.08 | 1.21 | 1.44
TCTTGTAGAGCAAAGGTTAAGAAAGCCGAAGCCT | 1.17 | 1.43 | 0.586 | -0.181 | 2.6 | 1.06 | -1.14 | -0.734
TGAATGAGGTTATAAGATCGGGGAACGTTGCAAA | 0.0926 | 1.17 | 0.891 | 0.942 | 1.77 | 1.76 | 0.158 | 0.395
ACTTACGGGTCAACGAGCTTATAGCACGCGTATA | 2.92 | 5.34 | 5.01 | 1.56 | 6.14 | 2.46 | 0.0469 | 0.846
CGAACTAGGGCATCCAGGACAGTGAATACATTGA | 0.585 | 0.674 | 1.17 | 0.66 | 0.135 | 1.61 | 0.745 | 0.366
CGTCAAAATTCAACTAAGGTAACGTAAAGCACGC | 0.445 | 0.33 | 0.586 | 0.407 | 0.529 | 2.94 | 1.75 | 0.233
TCTTGTAGATCAAGGAGGTTAAGAAAGCCTGAGT | 0.594 | 0.234 | -0.0688 | 0.581 | 0.685 | 0.835 | -0.069 | 0.29
AGTCTAAGTTCAGGACGAGGTAACGTAAAGCACG | 1.85 | 3.11 | 2.65 | 3.28 | 1.57 | 3.56 | 1.99 | 2.62
AGAATGAGTTTACCAAAGATCAGGGAAACGCTTG | -0.757 | -0.0513 | 0.236 | 3 | 0.272 | -0.103 | -0.687 | 1.78
CCGACTGGGCCAAAAAGGTCATTGATGCCGATAA | 4.22 | 4.39 | 3.5 | 0.66 | 4.52 | 3.14 | 0.199 | 2.14
CCTACTGGGCCACGAATGGTCATTGATTCAGTGA | 0.417 | -0.0594 | 0.262 | -0.448 | -0.409 | -0.231 | -0.537 | -0.38
TAGCCTAGGTCATGGGCCAGTACACCACGCGAAC | 2.88 | 4.3 | 4.65 | 0.275 | 3.7 | 2.99 | 1.48 | 0.985
CGAACGAGGGCAAGAGTTGATAGCAAATGCCGAT | 1.44 | 1.67 | 1.85 | 1.89 | 1.1 | 0.79 | -0.443 | 1.07
